# Reference: the supplement of paper PMC6897291
# Structures can show the parent of a compound that is named as a salt.
# System: RIVA
# Assay: growth inhibition by drug plus 177Lu-lilotomab satetraxetan (1 - RLU/untreated control) (fraction); higher = stronger inhibition
# Conditions: 177Lu-lilotomab satetraxetan 0.5 ug/ml
# Protocol: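 RIVA (RI-1) ABC-DLBCL cells were pretreated or not for 18 h with 0.5 ug/ml 177Lu-lilotomab satetraxetan (600 MBq/mg), washed and seeded (3000 cells/well) on 384-well plates pre-printed with the Selleck Cambridge Cancer Compound library. Viability was read by RealTime-Glo luminescence on days 3-6 after seeding. Effect = 1 - RLU/mean RLU of the 48 untreated no-drug control wells per plate; Bliss score = (M-E)/(1-Fa).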
smiles,measurement,setting,value
O=C(Cc1ccc(-c2ccc(OCCN3CCOCC3)cc2)cn1)NCc1ccccc1,growth inhibition by drug plus 177Lu-lilotomab satetraxetan,"10 nM, time (day): 3",0.466
same,growth inhibition by drug plus 177Lu-lilotomab satetraxetan,"10 nM, time (day): 4",0.544
same,growth inhibition by drug plus 177Lu-lilotomab satetraxetan,"10 nM, time (day): 5",0.565
same,growth inhibition by drug plus 177Lu-lilotomab satetraxetan,"10 nM, time (day): 6",0.575
same,growth inhibition by drug plus 177Lu-lilotomab satetraxetan,"100 nM, time (day): 3",0.833
same,growth inhibition by drug plus 177Lu-lilotomab satetraxetan,"100 nM, time (day): 4",0.839
same,growth inhibition by drug plus 177Lu-lilotomab satetraxetan,"100 nM, time (day): 5",0.863
same,growth inhibition by drug plus 177Lu-lilotomab satetraxetan,"100 nM, time (day): 6",0.881
O=C1NC(=O)/C(=C\c2cccc(C(F)(F)F)c2)S1,growth inhibition by drug plus 177Lu-lilotomab satetraxetan,"10 nM, time (day): 3",0.418
same,growth inhibition by drug plus 177Lu-lilotomab satetraxetan,"10 nM, time (day): 4",0.47
same,growth inhibition by drug plus 177Lu-lilotomab satetraxetan,"10 nM, time (day): 5",0.492
same,growth inhibition by drug plus 177Lu-lilotomab satetraxetan,"10 nM, time (day): 6",0.508
same,growth inhibition by drug plus 177Lu-lilotomab satetraxetan,"100 nM, time (day): 3",0.391
same,growth inhibition by drug plus 177Lu-lilotomab satetraxetan,"100 nM, time (day): 4",0.456
same,growth inhibition by drug plus 177Lu-lilotomab satetraxetan,"100 nM, time (day): 5",0.458
same,growth inhibition by drug plus 177Lu-lilotomab satetraxetan,"100 nM, time (day): 6",0.45
Cc1[nH]c(/C=C2\C(=O)Nc3ccc(S(=O)(=O)N(C)c4cccc(Cl)c4)cc32)c(C)c1C(=O)N1CCN(C)CC1,growth inhibition by drug plus 177Lu-lilotomab satetraxetan,"10 nM, time (day): 3",0.489
same,growth inhibition by drug plus 177Lu-lilotomab satetraxetan,"10 nM, time (day): 4",0.536
same,growth inhibition by drug plus 177Lu-lilotomab satetraxetan,"10 nM, time (day): 5",0.543
same,growth inhibition by drug plus 177Lu-lilotomab satetraxetan,"10 nM, time (day): 6",0.552
same,growth inhibition by drug plus 177Lu-lilotomab satetraxetan,"100 nM, time (day): 3",0.412
same,growth inhibition by drug plus 177Lu-lilotomab satetraxetan,"100 nM, time (day): 4",0.518
same,growth inhibition by drug plus 177Lu-lilotomab satetraxetan,"100 nM, time (day): 5",0.528
same,growth inhibition by drug plus 177Lu-lilotomab satetraxetan,"100 nM, time (day): 6",0.523
C[C@@H]1CN(CC(=O)Nc2ccc3c(c2)Cc2cccc(-c4cc(=O)cc(N5CCOCC5)o4)c2S3)C[C@H](C)O1,growth inhibition by drug plus 177Lu-lilotomab satetraxetan,"10 nM, time (day): 3",0.275
same,growth inhibition by drug plus 177Lu-lilotomab satetraxetan,"10 nM, time (day): 4",0.441
same,growth inhibition by drug plus 177Lu-lilotomab satetraxetan,"10 nM, time (day): 5",0.452
same,growth inhibition by drug plus 177Lu-lilotomab satetraxetan,"10 nM, time (day): 6",0.479
same,growth inhibition by drug plus 177Lu-lilotomab satetraxetan,"100 nM, time (day): 3",0.232
same,growth inhibition by drug plus 177Lu-lilotomab satetraxetan,"100 nM, time (day): 4",0.357
same,growth inhibition by drug plus 177Lu-lilotomab satetraxetan,"100 nM, time (day): 5",0.37
same,growth inhibition by drug plus 177Lu-lilotomab satetraxetan,"100 nM, time (day): 6",0.373
CCc1c2c(nc3ccc(OC(=O)N4CCC(N5CCCCC5)CC4)cc13)-c1cc3c(c(=O)n1C2)COC(=O)[C@]3(O)CC [Irinotecan HCl Trihydrate (Campto)],growth inhibition by drug plus 177Lu-lilotomab satetraxetan,"10 nM, time (day): 3",0.219
same,growth inhibition by drug plus 177Lu-lilotomab satetraxetan,"10 nM, time (day): 4",0.422
same,growth inhibition by drug plus 177Lu-lilotomab satetraxetan,"10 nM, time (day): 5",0.475
same,growth inhibition by drug plus 177Lu-lilotomab satetraxetan,"10 nM, time (day): 6",0.51
same,growth inhibition by drug plus 177Lu-lilotomab satetraxetan,"100 nM, time (day): 3",0.485
same,growth inhibition by drug plus 177Lu-lilotomab satetraxetan,"100 nM, time (day): 4",0.649
same,growth inhibition by drug plus 177Lu-lilotomab satetraxetan,"100 nM, time (day): 5",0.699
same,growth inhibition by drug plus 177Lu-lilotomab satetraxetan,"100 nM, time (day): 6",0.741
